These results are taken from PubChem BioAssay (Tox21).

The nature of assay [1]: qHTS assay to test for compound auto fluorescence at 535 nm (green) in HEK293 cells (AID 720680). A general note: In qHTS, concentration-response curves come from the screen itself.
The nature of assay [2]: qHTS assay to test for compound auto fluorescence at 460 nm (blue) in HEK293 cell free culture (AID 720681). Summed up:
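Blue fluorescence (Ex 405/Em 460 nm, triamterene-equivalent) was read immediately after pin transfer of compound or DMSO into medium (DMEM, 10% FBS) without cells.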

A short description of assay [3]: qHTS assay to test for compound auto fluorescence at 535 nm (green) in HEK293 cell free culture (AID 720682). The gist of the method:
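Compounds were pin-transferred into cell-free DMEM with 10% FBS, and green fluorescence was read at excitation 485 nm and emission 535 nm. Intensities were expressed as fluorescein-equivalent values.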

Assay [4] is described as follows: qHTS assay to test for compound auto fluorescence at 590 nm (red) in HEK293 cell free culture (AID 720683). Summed up:
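Red-channel autofluorescence of compounds in culture medium (DMEM, 10% FBS), no cells, measured at 540/590 nm. Rose Bengal sodium is the reference fluorophore for equivalence.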

Assay [5] in a line: qHTS assay to test for compound auto fluorescence at 590 nm (red) in HepG2 cell free culture (AID 720684). Summed up:
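Steps: dispense MEM/10% FBS medium, no cells; pin compound or DMSO vehicle; read red channel, Ex/Em 540/590 nm. Output given as Rose Bengal sodium equivalents.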

Assay [6] is described as follows: qHTS assay to test for compound auto fluorescence at 460 nm (blue) in HepG2 cell free culture (AID 720685). Summed up: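 Compound (23 nL) or DMSO pinned into cell-free MEM with 10% FBS; blue fluorescence read at 405/460 nm excitation/emission, expressed as auto-fluorescence equivalency to triamterene.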
Assay [7] is described as follows: qHTS assay to test for compound auto fluorescence at 535 nm (green) in HepG2 cell free culture (AID 720686).
Assay [8] in a line: qHTS assay to test for compound auto fluorescence at 460 nm (blue) in HepG2 cells (AID 720687). The gist of the method: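 Blue-channel autofluorescence (Ex/Em 405/460 nm, triamterene-equivalent) was measured after 1 hr compound exposure at 37 C, 5% CO2. Cells were HepG2, plated overnight at 37 C in MEM plus 10% FBS.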
Assay [9] has as its target Glucocorticoid receptor (Homo sapiens) (UniProt P04150). The assay is described as follows: qHTS assay to identify small molecule agonists of the glucocorticoid receptor (GR) signaling pathway (AID 720691; active = well fitted activation curve with a large enough effect in the signal ratio in the repeat runs, not every such curve was filed as active; the % refers to the signal ratio). Summed up:
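Agonist mode in a HeLa line carrying a GRE-controlled beta-lactamase reporter. Compounds act for 18 h at 37 C before a 2 h room-temperature FRET substrate step and fluorescence reading.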

Assay [10] shares this target. Description: qHTS assay to identify small molecule antagonists of the glucocorticoid receptor (GR) signaling pathway (AID 720692; active = well fitted inhibition curve with a large enough effect in the signal ratio in the repeat runs, not every such curve was filed as active; the % refers to the signal ratio). The gist of the method: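 Cells plated, rested 4 h at 37 C/5% CO2; compounds in DMSO pin-transferred; dexamethasone added to 5 nM final; 18 h at 37 C; B/G FRET substrate added, 2 h room temperature; fluorescence measured.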
Assay [11] can be described thus: qHTS assay to identify small molecule antagonists of the glucocorticoid receptor (GR) signaling pathway - cell viability counter screen (AID 720693). Also: nearly all actives have a fitted effect of over 55% in size.
Assay [12] is described as follows: qHTS assay for identifying genotoxic compounds that show differential cytotoxicity against isogenic chicken DT40 cell lines with known DNA damage response pathways - wild type cell line (AID 743012). Also: nearly all actives have a fitted effect of over 60% in size. Also: potency is read from the fitted curve at half-maximal effect. Summed up:
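Cells (DT40 wild type, 300/well) are treated with DMSO-dissolved compounds after a ~0.5 h pre-incubation and kept 40 h at 37 C/5% CO2. Viability is then measured by CellTiter-Glo luminescence following 30 min at room temperature.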

The nature of assay [13]: qHTS assay for identifying genotoxic compounds that show differential cytotoxicity against isogenic chicken DT40 cell lines with known DNA damage response pathways - Rad54/Ku70 mutant cell line (AID 743015). Also: nearly all actives have a fitted effect of over 60% in size. Also: potency is read from the fitted curve at half-maximal effect.
The nature of assay [14]: qHTS assay to identify small molecule antagonists of the androgen receptor (AR) signaling pathway - cell viability counter screen (AID 743033; also: nearly all actives have a fitted effect of over 45% in size).
The nature of assay [15]: qHTS assay to identify small molecule antagonists of the androgen receptor (AR) signaling pathway using the MDA cell line - cell viability counter screen (AID 743041; also: nearly all actives have a fitted effect of over 45% in size). The gist of the method: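 Cells were plated at 3,000 per well and left 5 h. Compounds in DMSO were then pinned in, followed by R1881. After 16 h at 37C, CellTiter-Fluor fluorescence gave viability.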
The nature of assay [16]: qHTS assay for identifying genotoxic compounds that show differential cytotoxicity against isogenic chicken DT40 cell lines with known DNA damage response pathways - Rev3 mutant cell line (AID 743014). Also: nearly all actives have a fitted effect of over 55% in size. Also: potency is read from the fitted curve at half-maximal effect.
Assay [17] concerns the target Androgen receptor (Homo sapiens) (UniProt P10275). The assay is described as follows: qHTS assay to identify small molecule agonists of the androgen receptor (AR) signaling pathway using the MDA cell line (AID 743040; also: nearly all actives have a fitted effect of over 20% in size). Summed up: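 Cells plated, 5 h at 37C/0% CO2; compound or DMSO pinned; 16 h at 37C; ONE-Glo added; luminescence measured after 30 min at room temperature. Reporter line: MDA-kb2 with MMTV-luciferase responsive to AR and GR.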

For assay [18] the target is unchanged. The assay is described as follows: qHTS assay to identify small molecule antagonists of the androgen receptor (AR) signaling pathway using the MDA cell line (AID 743042; also: nearly all actives have a fitted effect of over 55% in size). The gist of the method:
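Antagonist mode: compounds plus R1881 agonist added to MDA-kb2 AR-luc cells, incubated 16 h at 37C. Luciferase reporter luminescence quantified, with multiplexed CellTiter-Fluor readout for cell viability.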

For assay [19] the target is unchanged. The assay is described as follows: qHTS assay to identify small molecule antagonists of the androgen receptor (AR) signaling pathway (AID 743035; active = well fitted inhibition curve with a large enough effect in the signal ratio in the repeat runs, not every such curve was filed as active; the % refers to the signal ratio). Summed up: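 Antagonism is scored as loss of R1881-driven beta-lactamase reporter expression in HEK293 cells carrying the reporter under a UAS element, after 16 h co-treatment at 37C and a 2 h room-temperature FRET substrate read.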

The target is the same in assay [20]. The assay is described as follows: qHTS assay to identify small molecule agonists of the androgen receptor (AR) signaling pathway (AID 743036; active = well fitted activation curve with a large enough effect in the signal ratio in the repeat runs, with a control signal flat, not every such curve was filed as active; the % refers to the signal ratio). Summed up:
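Activation was read as beta-lactamase FRET signal from LiveBLAzer B/G substrate, added for 2 h at room temperature. Before that, GeneBLAzer AR-UAS-bla GripTite (HEK293) cells had 16 h compound exposure at 37C.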

“And” between values parts separate entries of the source, which are not always exact repeats. Identical values can stand only once. Inconclusive results are not listed. Some structures have more than one record in an assay (separate samples or runs), and their calls can disagree. The source made the active and inactive calls. Unless noted, calls follow the shape of the dose curve; as a rule, active = well fitted curve in the direction sought with a large enough effect in the repeat runs; inconclusive = weak or mixed curves; inactive = no such curve, though single readings can be large; an effect the other way counts as inactive or inconclusive.

Glucocorticoid receptor (Homo sapiens), sequence (P04150 whole entry, looked up): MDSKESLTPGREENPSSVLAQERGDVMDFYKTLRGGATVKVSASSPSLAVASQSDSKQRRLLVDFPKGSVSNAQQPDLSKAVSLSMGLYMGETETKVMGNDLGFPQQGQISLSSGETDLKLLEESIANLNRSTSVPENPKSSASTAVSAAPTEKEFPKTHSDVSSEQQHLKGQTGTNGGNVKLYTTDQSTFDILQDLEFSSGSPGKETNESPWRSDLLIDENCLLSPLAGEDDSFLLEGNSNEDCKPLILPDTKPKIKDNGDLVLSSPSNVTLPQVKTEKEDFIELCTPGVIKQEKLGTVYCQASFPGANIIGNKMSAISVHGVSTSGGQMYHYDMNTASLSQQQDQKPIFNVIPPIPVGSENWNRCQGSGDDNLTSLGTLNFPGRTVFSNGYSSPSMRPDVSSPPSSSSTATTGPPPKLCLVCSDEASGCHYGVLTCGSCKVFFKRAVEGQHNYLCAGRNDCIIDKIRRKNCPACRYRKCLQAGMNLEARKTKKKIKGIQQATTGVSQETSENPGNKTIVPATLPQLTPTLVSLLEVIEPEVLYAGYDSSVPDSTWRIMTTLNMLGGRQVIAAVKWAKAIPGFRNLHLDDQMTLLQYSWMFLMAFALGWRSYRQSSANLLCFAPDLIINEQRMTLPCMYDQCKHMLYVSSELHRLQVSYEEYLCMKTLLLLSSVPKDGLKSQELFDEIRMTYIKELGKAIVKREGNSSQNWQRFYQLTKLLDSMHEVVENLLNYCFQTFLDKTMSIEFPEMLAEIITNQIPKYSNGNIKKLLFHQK
Androgen receptor (Homo sapiens), sequence (P10275 whole entry, looked up): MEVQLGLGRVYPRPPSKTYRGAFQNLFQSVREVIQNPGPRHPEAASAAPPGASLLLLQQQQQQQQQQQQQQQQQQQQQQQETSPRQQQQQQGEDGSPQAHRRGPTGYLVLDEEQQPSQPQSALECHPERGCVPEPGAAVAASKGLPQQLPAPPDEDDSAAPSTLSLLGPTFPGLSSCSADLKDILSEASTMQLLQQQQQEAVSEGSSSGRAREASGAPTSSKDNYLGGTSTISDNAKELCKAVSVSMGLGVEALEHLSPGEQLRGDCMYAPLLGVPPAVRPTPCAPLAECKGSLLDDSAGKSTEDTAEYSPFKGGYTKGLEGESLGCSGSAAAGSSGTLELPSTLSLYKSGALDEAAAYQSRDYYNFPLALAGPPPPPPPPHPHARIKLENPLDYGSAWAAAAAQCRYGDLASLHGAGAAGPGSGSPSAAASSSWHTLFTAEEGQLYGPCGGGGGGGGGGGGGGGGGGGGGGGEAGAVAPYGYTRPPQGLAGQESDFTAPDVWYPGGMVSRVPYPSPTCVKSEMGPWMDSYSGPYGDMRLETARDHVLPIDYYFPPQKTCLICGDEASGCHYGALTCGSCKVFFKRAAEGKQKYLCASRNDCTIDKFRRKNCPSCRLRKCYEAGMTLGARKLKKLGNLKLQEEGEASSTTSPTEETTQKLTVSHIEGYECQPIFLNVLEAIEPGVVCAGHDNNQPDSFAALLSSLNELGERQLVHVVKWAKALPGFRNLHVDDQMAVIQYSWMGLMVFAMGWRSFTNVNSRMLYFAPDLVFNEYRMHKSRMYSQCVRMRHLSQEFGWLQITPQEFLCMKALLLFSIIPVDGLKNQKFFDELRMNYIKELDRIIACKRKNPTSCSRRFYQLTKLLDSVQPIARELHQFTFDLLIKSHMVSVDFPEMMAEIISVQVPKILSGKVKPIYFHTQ

With `CCCCC(C=O)CC` (centres undefined), the compound was classed as inactive in assay [1], in assay [2], in assay [3], in assay [4], in [5] and in [6]. Moreover, the outcome in assay [7], in [8], in assay [9], in assay [11] and in assay [14] was inactive. Besides, the Potency result in [10], in assay [12], in [13] and in assay [15] was “inactive” throughout.
As to `O=C(O)c1cc2ccccc2cc1O`, the call in [1], in assay [2], in assay [3], in assay [4], in [5] and in [6] was inactive. The call in assay [7], in assay [8], in [9], in [11], in assay [14] and in assay [18] was inactive. Also, the Potency result in [10], in assay [12], in assay [16], in assay [13], in [17] and in [15] was “inactive” each time.
As to `Cc1ccc([N+](=O)[O-])cc1S(=O)(=O)O`, the call in [1], in [2], in assay [3], in assay [4], in [5] and in assay [6] was inactive. The result in [7], in assay [8], in assay [9], in [11], in assay [14] and in assay [19] was inactive. The call in assay [18] was inactive. The Potency entry in assay [10], in assay [12], in assay [13], in assay [20], in assay [17] and in assay [15] was “inactive” in each case.
With `CN(C)c1ccc(Cc2ccc(N(C)C)cc2)cc1`, the result in assay [1], in assay [2], in [3], in [4], in assay [5] and in [6] was inactive. The outcome in assay [7], in assay [8], in assay [9], in assay [11] and in [14] was inactive. In addition, the Potency entry in assay [10] and in assay [15] was “inactive” each time. The Potency was 27.3 µM (active) in assay [12]; 48.8 µM (active) and 27.3 µM (active) in assay [16]; 61.4 µM (active) and 24.3 µM (active) in assay [13].
Consider `CC1(C)NC(=O)NC1=O`, for which the compound was called inactive in [1], in [2], in assay [3], in assay [4], in assay [5] and in [6]. Also, the compound was classed as inactive in assay [7], in assay [8], in [9], in assay [11] and in assay [14]. Also, the Potency entry in assay [10], in assay [12], in assay [16], in assay [13] and in [15] was “inactive” each time.
With `c1ccc2c(c1)Cc1ccccc1-2`, the compound was called inactive in [1], in assay [2], in [3], in assay [4], in [5] and in assay [6]. Besides, the outcome in assay [7], in [8], in assay [9], in [11] and in assay [14] was inactive. The Potency entry in assay [10], in assay [12] and in assay [15] was “inactive” each time. The Potency entry was “inactive and 61.1 µM (active)” in assay [16]; “inactive and 61.1 µM (active)” in [13].
Consider `CC(=O)CC(C)(C)O`, for which the compound was called inactive in assay [1], in assay [2], in [3], in [4], in [5] and in assay [6]. Moreover, the compound was called inactive in assay [7], in assay [8], in assay [9], in assay [11], in assay [14] and in assay [19]. The compound was classed as inactive in assay [18]. The Potency entry in [10], in [12], in assay [13], in [20], in [17] and in assay [15] was “inactive” in each case.
Turning to `CC(C)CCCCCCCOC(=O)CCCCC(=O)OCCCCCCCC(C)C`, the call in assay [1], in [2], in assay [3], in [4], in [5] and in assay [6] was inactive. Further, the compound was called inactive in [7], in assay [8], in assay [9], in assay [11] and in assay [14]. For the same compound, the Potency entry in [10], in assay [12], in assay [13] and in assay [15] was “inactive” each time.
